This is one part of the list. Values without a mark were called inactive. The source made the active and inactive calls. No rule for the calls is given here.
Assay: potency against coupled GDH and TPI enzymes – biochemical, fluorescence, IC50, artefact control for M. tuberculosis FBA inhibitor project, dose response (AID 652145)
Conditions: GDH-TPI coupled enzyme assay, artifact counterscreen
With `CC(=O)N1C(=O)/C(=C2\SC(=S)N(NC(=O)c3ccc(O)cc3)C2=O)c2ccccc21` the IC50 was over 10 µM.
In the case of `CCOc1c2ccc(C(=O)NC3CCCc4ccccc43)cc2nn1CC` (centres undefined), the IC50 is reported as 1.79 µM (active).
In the case of `CCCNC(=O)c1c(N)n(-c2ccc(S(N)(=O)=O)cc2)c2nc3ccccc3nc12`, the IC50 is reported as 2.08 µM (active).
Work on `O=C1C(=O)N(c2ccccc2)C(c2ccccc2)C1c1ccccc1` (centres undefined) yielded an IC50 of over 10 µM.
In the case of `COc1ccc2oc(=O)c(C(=O)NCc3ccccn3)cc2c1`, the IC50 is reported as 1.9 µM (active).
Work on `N#Cc1c(N2CCCCC2)nc(N)c2c(N)nc(SCC(=O)O)cc12` yielded an IC50 of over 10 µM.
With `Cn1cccc1-c1nc2ccccc2n1C` the IC50 was 5.56 µM (active).
In the case of `O=C(NCc1cccc(Cl)c1)C1=CC=CN2CCS(=O)(=O)N=C12`, the IC50 is reported as 4.94 µM (active).
For `CC(=O)N1CCN(C(=O)c2cc(-c3ccc(Cl)s3)nc3ccccc23)CC1`, the IC50 was 2.27 µM (active).

Source: PubChem BioAssay AID652145 (The Scripps Research Institute Molecular Screening Center, 2013)
